The values below come from PubChem BioAssay (NCI).

Compounds without any hit were thinned out: in the full panel of roughly 79,000, 15% have a hit. Values without a mark were called inactive. The source made the active and inactive calls. Cut-off read from the data, not from the text of the source: active = growth inhibition above about 70%; inactive = the rest.

The nature of experiment [1]: NCI Yeast Anticancer Drug Screen. Data for the rad50 strain (AID 155).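 Note: 0% = growth of vehicle-only cultures of the same strain.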 Conditions: S. cerevisiae rad50 strain growth inhibition, active compounds read high. The essentials:
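Genetically altered yeast (DNA repair pathway); compound treatment; growth inhibition vs vehicle ctrl.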

Experiment [2] in a line: NCI Yeast Anticancer Drug Screen. Data for the mec2-1 strain (AID 157). Conditions: S. cerevisiae mec2-1 strain, active compounds read high. In outline: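 Vehicle-treated cultures served as reference for growth inhibition of compound-exposed mec2-1 yeast.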
Experiment [3] can be described thus: NCI Yeast Anticancer Drug Screen. Data for the sgs1 mgt1 strain (AID 161).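 Note: 0% = growth of cultures given vehicle only.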 Conditions: S. cerevisiae sgs1 mgt1 strain, active compounds read high. The essentials:
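Mutant yeast exposed to compound; growth scored against vehicle-only wells.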

Experiment [4] in a line: NCI Yeast Anticancer Drug Screen. Data for the cln2 rad14 strain (AID 165).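 Note: 0% = growth equal to vehicle treated cultures.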 The note with it: S. cerevisiae cln2 rad14 strain, active compounds read high. The essentials: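 Each compound was tested on cln2 rad14 yeast. Inhibition of growth was calculated against vehicle-exposed controls.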
The nature of experiment [5]: NCI Yeast Anticancer Drug Screen. Data for the bub3 strain (AID 167). Conditions: S. cerevisiae bub3 mutant strain, active compounds read high. The essentials:
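Yeast carrying a defined mutation is treated with each compound, and growth is compared with that of vehicle-exposed cells to give inhibition.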

Experiment [6] is described as follows: NCI Yeast Anticancer Drug Screen. Data for the mlh1 rad18 strain (AID 175). Conditions: S. cerevisiae mlh1 rad18 strain growth inhibition, active compounds read high. In outline:
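Vehicle-treated cultures served as the reference for growth inhibition in a yeast strain carrying DNA damage repair alterations exposed to each compound.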

Where [7] appears, read: at 5.0 µM (retest, dose inferred, filed as 0.5).
Setting [8] is: at 50.0 µM (retest, dose inferred, filed as 5.0).

For the compound `CC1(COc2ccccc2OCC2(C)CO2)CO1` (configuration not stated), the growth inhibition is 5% in experiment [1] (setting [7]); 4% in experiment [1] (setting [8]); 12.2% in experiment [1] (at 50.0 µM); 2% in experiment [2] (setting [7]); 1% in experiment [2] (setting [8]); 1.15% in experiment [2] (at 50.0 µM). The growth inhibition was 0% in experiment [3] (setting [7]); 10% in experiment [3] (setting [8]); 7.75% in experiment [3] (at 50.0 µM); 2% in experiment [4] (setting [7]); 4% in experiment [4] (setting [8]); 70.7% (active) in experiment [4] (at 50.0 µM). In addition, the growth inhibition in experiment [5] (setting [7]) was -2%; in experiment [5] (setting [8]), -3%; in experiment [5] (at 50.0 µM) it was 5.6%; in experiment [6] (setting [7]) it was 7%; in experiment [6] (setting [8]), 36%; in experiment [6] (at 50.0 µM), 5.35%.
As for `Nc1nccc(NCCCCCCNc2ccnc(N)n2)n1`, the growth inhibition in experiment [1] (setting [7]) is 16%; in experiment [1] (setting [8]) it was 41%; in experiment [1] (at 50.0 µM) it was 43.2%; in experiment [2] (setting [7]), 13%; in experiment [2] (setting [8]), 19%; in experiment [2] (at 50.0 µM), 41.6%. Also, the growth inhibition in experiment [3] (setting [7]) was 8%; in experiment [3] (setting [8]), 36%; in experiment [3] (at 50.0 µM), 80% (active); in experiment [4] (setting [7]) it was 17%; in experiment [4] (setting [8]), 21%; in experiment [4] (at 50.0 µM), 52%. Further, the growth inhibition in experiment [5] (setting [7]) is 9%; in experiment [5] (setting [8]) it was 33%; in experiment [5] (at 50.0 µM), 48%; in experiment [6] (setting [7]), 17%; in experiment [6] (setting [8]), 60%; in experiment [6] (at 50.0 µM), 57.2%.
For the compound `Cc1cc(N2C(=O)CSC2=S)ccc1Cl`, the growth inhibition was -3% in experiment [1] (setting [7]); 1% in experiment [1] (setting [8]); 61.1% in experiment [1] (at 50.0 µM); -4% in experiment [2] (setting [7]); -2% in experiment [2] (setting [8]); 21.9% in experiment [2] (at 50.0 µM). The growth inhibition in experiment [3] (setting [7]) is -2%; in experiment [3] (setting [8]) it was 8%; in experiment [3] (at 50.0 µM) it was 79.2% (active); in experiment [4] (setting [7]), -2%; in experiment [4] (setting [8]), -17%; in experiment [4] (at 50.0 µM) it was 12.8%. Further, the growth inhibition in experiment [5] (setting [7]) was -6%; in experiment [5] (setting [8]) it was -1%; in experiment [5] (at 50.0 µM), 7.95%; in experiment [6] (setting [7]), -6%; in experiment [6] (setting [8]) it was 0%; in experiment [6] (at 50.0 µM), 51.2%.
For the compound `O=CNc1ccc2c(c1)Cc1cc(NC=O)ccc1-2`, the growth inhibition was -4% in experiment [1] (setting [7]); 81% (active) in experiment [1] (setting [8]); 91% (active) in experiment [1] (at 50.0 µM); -3% in experiment [2] (setting [7]); 25% in experiment [2] (setting [8]); 34.5% in experiment [2] (at 50.0 µM). Further, the growth inhibition in experiment [3] (setting [7]) was 18%; in experiment [3] (setting [8]), 82% (active); in experiment [3] (at 50.0 µM), 91.4% (active); in experiment [4] (setting [7]) it was -34%; in experiment [4] (setting [8]), 10%; in experiment [4] (at 50.0 µM), -6.85%. Moreover, the growth inhibition is 2% in experiment [5] (setting [7]); -9% in experiment [5] (setting [8]); 7.8% in experiment [5] (at 50.0 µM); 14% in experiment [6] (setting [7]); 79% (active) in experiment [6] (setting [8]); 74.2% (active) in experiment [6] (at 50.0 µM).
For the compound `COc1cc(/C=C(/C)C[N+](=O)[O-])ccc1O`, the growth inhibition in experiment [1] (setting [7]) is 54%; in experiment [1] (setting [8]), 99% (active); in experiment [1] (at 50.0 µM), 99.5% (active); in experiment [2] (setting [7]), 23%; in experiment [2] (setting [8]), 99% (active); in experiment [2] (at 50.0 µM), 99.8% (active). The growth inhibition was 15% in experiment [3] (setting [7]); 93% (active) in experiment [3] (setting [8]); 99.8% (active) in experiment [3] (at 50.0 µM); 13% in experiment [4] (setting [7]); 99% (active) in experiment [4] (setting [8]); 98.8% (active) in experiment [4] (at 50.0 µM). For the same compound, the growth inhibition in experiment [5] (setting [7]) is 36%; in experiment [5] (setting [8]) it was 99% (active); in experiment [5] (at 50.0 µM), 98.8% (active); in experiment [6] (setting [7]), 25%; in experiment [6] (setting [8]), 99% (active); in experiment [6] (at 50.0 µM), 99.5% (active).
For `COc1ccc2nc3cc(Cl)ccc3c(NCCNCCCNC(=O)c3cc(-c4ccccc4)nc4ccccc34)c2c1`, the growth inhibition is -14% in experiment [1] (setting [7]); 98% (active) in experiment [1] (setting [8]); 96.3% (active) in experiment [1] (at 50.0 µM); -1% in experiment [2] (setting [7]); 87% (active) in experiment [2] (setting [8]); 93.9% (active) in experiment [2] (at 50.0 µM). The growth inhibition in experiment [3] (setting [7]) is -5%; in experiment [3] (setting [8]), 69%; in experiment [3] (at 50.0 µM), 95.2% (active); in experiment [4] (setting [7]), 30%; in experiment [4] (setting [8]) it was 98% (active); in experiment [4] (at 50.0 µM), 97.5% (active). Further, the growth inhibition in experiment [5] (setting [7]) is -15%; in experiment [5] (setting [8]), 97% (active); in experiment [5] (at 50.0 µM) it was 94.2% (active); in experiment [6] (setting [7]), -11%; in experiment [6] (setting [8]), 98% (active); in experiment [6] (at 50.0 µM) it was 98.2% (active).
In the case of `N#CCCN(CCCN1CCOCC1)C(=S)Nc1cccc(C(F)(F)F)c1`, the growth inhibition in experiment [1] (setting [7]) is 34%; in experiment [1] (setting [8]) it was 44%; in experiment [1] (at 50.0 µM), 42.9%; in experiment [2] (setting [7]), 23%; in experiment [2] (setting [8]), 33%; in experiment [2] (at 50.0 µM), 35.8%. Also, the growth inhibition is 41% in experiment [3] (setting [7]); 37% in experiment [3] (setting [8]); 71.1% (active) in experiment [3] (at 50.0 µM); 41% in experiment [4] (setting [7]); 60% in experiment [4] (setting [8]); 59.5% in experiment [4] (at 50.0 µM). In addition, the growth inhibition was 49% in experiment [5] (setting [7]); 58% in experiment [5] (setting [8]); 49.8% in experiment [5] (at 50.0 µM); 48% in experiment [6] (setting [7]); 61% in experiment [6] (setting [8]); 36% in experiment [6] (at 50.0 µM).
As to `CC(=O)/C(=C\c1ccccc1Cl)C(=O)CCN(C)C`, the growth inhibition is -35% in experiment [1] (setting [7]); 93% (active) in experiment [1] (setting [8]); 37.4% in experiment [1] (at 50.0 µM); 8% in experiment [2] (setting [7]); 96% (active) in experiment [2] (setting [8]); 38.1% in experiment [2] (at 50.0 µM). In addition, the growth inhibition was 0% in experiment [3] (setting [7]); 94% (active) in experiment [3] (setting [8]); 74% (active) in experiment [3] (at 50.0 µM); 6% in experiment [4] (setting [7]); 97% (active) in experiment [4] (setting [8]); 20.6% in experiment [4] (at 50.0 µM). In addition, the growth inhibition in experiment [5] (setting [7]) is 7%; in experiment [5] (setting [8]) it was 97% (active); in experiment [5] (at 50.0 µM) it was 18.4%; in experiment [6] (setting [7]) it was -17%; in experiment [6] (setting [8]) it was 97% (active); in experiment [6] (at 50.0 µM) it was 80.8% (active).
Consider `CC1=NN(C(=O)c2ccc(Cl)cc2)C(=O)C1N=Nc1ccc(S(=O)(=O)Nc2ncccn2)cc1` (configuration not stated), for which the growth inhibition in experiment [1] (setting [7]) was 61%; in experiment [1] (setting [8]) it was 93% (active); in experiment [1] (at 50.0 µM) it was 55.7%; in experiment [2] (setting [7]) it was 4%; in experiment [2] (setting [8]), 51%; in experiment [2] (at 50.0 µM) it was 13.2%. Besides, the growth inhibition in experiment [3] (setting [7]) was 11%; in experiment [3] (setting [8]), 8%; in experiment [3] (at 50.0 µM), 10.8%; in experiment [4] (setting [7]), -6%; in experiment [4] (setting [8]), 2%; in experiment [4] (at 50.0 µM), 19.4%. Also, the growth inhibition was -2% in experiment [5] (setting [7]); -8% in experiment [5] (setting [8]); -6.7% in experiment [5] (at 50.0 µM); 6% in experiment [6] (setting [7]); 20% in experiment [6] (setting [8]); 17.4% in experiment [6] (at 50.0 µM).
